According to PubChem BioAssay AID493240 (Broad Institute, 2011):
Out of some 1,300 compounds screened, about 270 (21%) were called active. No rule for the calls is given here. A selection follows. Where a call stands in place of a potency, no number is given. Potency and affinity values are given separately.

Assay: cytotoxicity in parental SK-MEL-5 melanoma cells – cell-based, CellTiter-Glo, cherry-picked, set 3, orthogonal assay for MITF inhibitor project, dose response (AID 493240)
Settings: SK-MEL-5 viability, ATP luminescence (CellTiter-Glo), 24 h; series mostly up to 35 µM

SMILES	outcome
COc1ccc(C(=O)NCCSc2ccccc2C)cc1	inactive
CCOc1ccc(NC(=O)c2ccccn2)cc1	inactive
CC(C)N=C(NS(=O)(=O)c1ccccc1)C(Cl)(Cl)Cl	inactive
O=C(Cn1cnc2ccccc2c1=O)Nc1ccc2c(c1)OCCO2	inactive
Cc1nn(C)cc1/C=C/C(=O)c1cccs1	inactive
Cc1ccn2c(Nc3ccccc3)c(-c3ccccn3)nc2c1	inactive
O=[N+]([O-])c1cc(C(F)(F)F)ccc1NCCc1ccccn1	inactive
COc1ccc(COC(=O)c2n[nH]c3ccccc23)cc1F	inactive
Cc1cc(Br)ccc1OCc1nc(-c2cccnc2)no1	inactive
O=C(NC1CCCCCC1)c1cc2ccccc2oc1=O	inactive
CCOC(=O)c1cc([N+](=O)[O-])c([N+](=O)[O-])cc1NC(C)=O	inactive
N/C(=N\OC(=O)c1ccccc1)c1ccccn1	inactive
N/C(CS(=O)(=O)c1ccccn1)=N\OC(=O)c1ccccc1Cl	inactive
O=C(Nc1ccc2c(c1)OCCO2)c1ccoc1	inactive
COc1ccccc1NC(=O)c1cnc(SCC(=O)NCC2CCCO2)n(C)c1=O (stereo not drawn)	inactive
COc1ccc(Cn2c(-c3ccc(C)cc3)c[n+]3ccccc23)cc1	inactive
COc1ccc2oc(=O)c(C(=O)Nc3ccccc3C)cc2c1	inactive
CCC[n+]1c(C)sc2c3c(ccc21)CCCC3	inactive
O=C(Nc1ccccc1)C1Cc2ccccc2CN1C(=O)c1ccco1 (stereo not drawn)	inactive
Cc1ccc(OCCNCc2ccccc2)c(C)c1	inactive
Cc1cc(Cl)ccc1NC(=O)c1ccc2c(c1)OCO2	inactive
CN(C)c1ccc(/C=C(\C#N)c2ccccn2)cc1	inactive
O=C1NC2c3c(I)sc(I)c3C(=O)C2O1 (stereo not drawn)	inactive
C/C(=N\Nc1cc(N2CCOCC2)ncn1)c1ccccc1	inactive
O=C(Nc1ccccc1N1CCN(C(=O)c2ccccc2)CC1)c1ccc([N+](=O)[O-])o1	inactive

SMILES	outcome
COc1ccccc1N1CCN(/N=C/c2cccc(Cl)c2)CC1	inactive
O=C(CS(=O)c1ccc(C(F)(F)F)cc1[N+](=O)[O-])Oc1ccccc1 (stereo not drawn)	inactive
O=C(/C=C\c1ccccc1)NCC(=O)N/N=C/c1ccc(O)cc1O	inactive
CCOC(=O)/C=c1/s/c(=C/c2ccc3cc(OC)ccc3c2)c(=O)n1CC(=O)NCC1CCCO1 (stereo not drawn)	inactive
CC(C)(C)C(=O)/C(=C/c1ccncc1)n1cncn1	inactive
c1ccc(OCc2nn3c(-c4ccccn4)nnc3s2)cc1	inactive
O=C(N/N=C/c1ccccc1Cl)c1n[nH]c2c1CCCC2	inactive
N#Cc1cnn2cc(CCN3CCOCC3)c(-c3ccc(F)cc3)nc12	inactive
CCCCC(=O)N/C(N)=N/c1nc2ccccc2o1	inactive
C=CCn1cccc(C(=O)Nc2ccc(C)c(Cl)c2)c1=O	inactive
N#C/C(C(=O)c1ccccc1)=C1/CCCCCN1	inactive
Cc1ccc2cc(NC(=O)Cc3ccccc3)ccc2n1	inactive
Cc1cccc(/C=C2/Sc3ccc(C(=O)NCCN4CCCC4)cc3NC2=O)c1	inactive
CCN1CCCC1CNC(=O)c1ccc2c(c1)NC(=O)/C(=C\c1ccc(OC)c(OC)c1)S2 (stereo not drawn)	inactive
CCN1CCN(CCCNC(=O)c2ccc3c(Cl)c4c(nc3c2)CCCC4)CC1	inactive
COc1ccc(/C=C2\Sc3ccc(C(=O)NCCN4CCCCCC4)cc3N(C)C2=O)cc1	inactive
COc1cccc(/C=C2/Sc3ccc(C(=O)NCCN4CCCC4)cc3NC2=O)c1	inactive
CC1(C)CC(=O)c2cnc(N3CCc4ccccc43)nc2C1	inactive
CC1=C/C(=N\NC(=S)Nc2cccnc2)CC(C)(C)C1	inactive
CC(C)(C)NC(=O)CCN(/N=C/c1ccc([N+](=O)[O-])o1)C1=NS(=O)(=O)c2ccccc21	inactive
O=C1CCC2S/C(=C/Nc3ccc(C(F)(F)F)cc3)C(=O)N12 (stereo not drawn)	inactive
Nc1nc2n[nH]nc2c(=O)[nH]1	inactive
CN1CCN(c2ccc(NC(=S)NC(=O)c3cccc4ccccc34)cc2)CC1	inactive
CCOc1ccc(-n2c(O)c(/C=N/Nc3nc(C)cc(C)n3)c3ccccc3c2=O)cc1	inactive
O=C1N=C(N2CCOCC2)S/C1=C\C=C/c1ccccc1	inactive

SMILES	outcome
O=C(c1ccc(F)cc1)N1CCC(c2ccccc2)C1 (stereo not drawn)	inactive
COc1ccc2c(c1OC)C(=O)N(c1ccc(C)cc1)C2	inactive
Cc1cnc(NC(=O)c2nn(C)cc2[N+](=O)[O-])s1	inactive
Cn1cc([N+](=O)[O-])c(C(=O)Nc2cc(Oc3ccccc3)cc([N+](=O)[O-])c2)n1	inactive
Cc1ccc(-n2nnnc2CNC(=O)c2ccc([N+](=O)[O-])o2)cc1C	inactive
CCc1cc(C=NC2CCCCC2)c(O)s1	inactive
Cc1ccc(-n2[nH]c(=O)c(-c3ccccn3)c2C)cc1	inactive
O=C(CSc1nc2ccccc2[nH]1)c1ccc2c(c1)OCO2	inactive
O=C(Nc1ccc(Br)cc1)c1ccc2c(c1)OCO2	inactive
CCc1ccc(-c2cc(C(=O)Nn3cnnc3)c3ccccc3n2)cc1	inactive
CCc1ccccc1NC(=O)CN(C)C(=O)Cn1ncc(Cl)c(Cl)c1=O	inactive
CCOC(=O)c1[nH]cnc1N=Nc1c(O)ccc2ccccc12	inactive
O=C(N/N=C/c1ccc([N+](=O)[O-])o1)c1ccccc1-n1cccc1	inactive
O=[N+]([O-])c1ccc(/C=N/N=C/c2ccc([N+](=O)[O-])o2)o1	inactive
O=C(N/N=C/c1ccc([N+](=O)[O-])o1)c1sc2ccccc2c1Cl	inactive
O=C(Cn1ncc(Cl)c(Cl)c1=O)N1CCOCC1	inactive
O=[N+]([O-])c1ccc(/C=N/Nc2ccnc3cc(Cl)ccc23)o1	inactive
COc1cc(OC)cc(C(=O)Nc2ccc3c(c2)OCCO3)c1	inactive
COc1cccc(NC(=O)Nc2cccc(C(=O)O)c2)c1	inactive
C/C(=N/N=C(/C)c1cccs1)c1cccs1	inactive
O=C(Nc1nc(-c2ccccn2)cs1)c1ccccc1-n1cnnn1	inactive
COc1ccc(Br)cc1C(C[N+](=O)[O-])c1c(N)n(C)c(=O)n(C)c1=O (stereo not drawn)	inactive
O=C(CCC1CCCN(C(=O)c2cc3ccccc3o2)C1)NCc1ccc(F)c(F)c1 (stereo not drawn)	inactive
